Screens: PubChem BioAssay, National Center for Advancing Translational Sciences (NCATS)
Rows were chosen to be rich in hits. Some 10% of all compounds tested hit in one or more screens of this group.
JMJD2A Tudor = blocks the human JMJD2A Tudor domain | O75164 | AID 504339 | Potency, µM (highest dose often 114 µM), for inactives: at the top dose activity change, negative = inhibition, usual class: inhibitors | AlphaScreen JMJD2A-Tudor / H3K4me3 peptide binding | 390,000 tested, 4.4% active; further: potency means the concentration at half of the fitted maximal effect; on the % scale 0 is the no-effect control and ±100 the full control effect; nearly all actives have a fitted effect of over 50% in size
BAZ2B block = inhibitors of human BAZ2B bromodomain; Q9UIF8; AlphaScreen BAZ2B-H3K14Ac peptide displacement; Potency, µM (series often up to 114 µM), inactives show top-dose activity change, negative = inhibition, most hits filed as inhibitors; 360,000 tested, 4.4% active; further: potency means the concentration at half of the fitted maximal effect; on the % scale 0 is the no-effect control and ±100 the full control effect; nearly all actives have a fitted effect of over 60% in size
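In this displacement format the biotinylated H3(5-23) peptide acetylated at Lys14 serves as ligand at 50 nM, with BAZ2B at 50 nM in PBS pH 7.4 containing 0.01% Tween-20. Donor and acceptor beads are 10 ug/mL final.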
Six1-Eya2 inh = blocks human Six1 binding to Eya2; Q15475+O00167; AlphaScreen GST-Six1/His-Eya2 binding, biochemical; hits give low values; activity change, % (test concentration not listed); 360,000 tested, 0.56% active; AID 651725; in the data active means activity change below about -65%; inconclusive means mostly about -30% to -63%; further: on the % scale 0 is the no-effect control and ±100 the full control effect
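AlphaScreen luminescence read after one hour at 37 °C in darkness. Pin-transferred compounds met GST-Six1 and His-Eya2 protein (5X stock 250 nM/500 nM) plus glutathione donor and Ni-chelate acceptor beads (5X, 50 ug/mL).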
HP1b chromo inh = blocks HP1-beta chromodomain binding to methylated histone tails; P83916; AlphaScreen HP1-beta / biotin-H3K9me3 peptide binding; Potency, µM (highest dose often 114 µM), for the others: at the highest dose activity change, negative = inhibition, usual class: inhibitors; 390,000 tested, 0.56% active; further: potency means the concentration at half of the fitted maximal effect; nearly all actives have a fitted effect of over 70% in size
Target sequence (P83916 whole entry, looked up): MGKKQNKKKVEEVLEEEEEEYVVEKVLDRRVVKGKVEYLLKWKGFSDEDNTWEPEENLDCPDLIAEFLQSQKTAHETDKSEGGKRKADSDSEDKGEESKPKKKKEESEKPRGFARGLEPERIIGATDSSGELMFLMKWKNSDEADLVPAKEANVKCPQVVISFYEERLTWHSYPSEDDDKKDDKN
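HP1-beta protein (50 nM final) preincubated 30 min at room temperature with biotinylated H3(1-18)K9me3 peptide (50 nM) in PBS pH 7.4, 0.01% Tween-20, then compound added for 30 min. AlphaScreen streptavidin donor/nickel chelate acceptor beads (10 ug/mL final), 30 min dark, luminescence read.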
CtBP-E1A blk = blocks the CtBP interaction with E1A; activity change, % (no concentration beside the values); AID 651724; 340,000 tested, 0.49% active; AlphaScreen GST-E1A/His-CtBP binding, 1536-well; hits give low values; in the data active means activity change below about -65%; inconclusive means mostly about -30% to -63%; further: on the % scale 0 is the no-effect control and ±100 the full control effect
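AlphaScreen with 125 nM GST-E1A and 125 nM His-CtBP (5X stocks) in Tris pH 8.0, 300 mM NaCl, BSA, Tween 20, TCEP. Compounds preincubated 2 h at 37 deg C, then glutathione donor/nickel acceptor beads added for 1 h at 37 deg C in dark.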
G9a block = blocks human histone lysine methyltransferase G9a; Potency, µM (doses to about 102 µM), inactives show at the highest dose activity, negative = inhibition, actives largely listed as inhibitors; AID 504332; 350,000 tested, 8.8% active; G9a H3K9 monomethylation, AlphaScreen, 2 h; further: potency means the concentration at half of the fitted maximal effect; on the % scale 0 is the no-effect control and ±100 the full control effect; nearly all actives have a fitted effect of over 75% in size
Target sequence (Q96KQ7 913-1193 limits assumed): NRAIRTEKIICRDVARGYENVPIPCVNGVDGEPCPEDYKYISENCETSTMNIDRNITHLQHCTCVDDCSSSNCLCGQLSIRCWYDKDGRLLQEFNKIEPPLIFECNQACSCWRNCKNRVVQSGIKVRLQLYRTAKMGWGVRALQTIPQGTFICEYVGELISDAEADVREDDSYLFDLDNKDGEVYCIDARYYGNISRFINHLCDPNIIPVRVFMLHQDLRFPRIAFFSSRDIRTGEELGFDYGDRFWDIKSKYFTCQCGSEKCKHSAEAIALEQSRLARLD
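Signal arises when biotinylated H3K9 peptide, once monomethylated, bridges streptavidin donor and antibody-captured acceptor beads. Enzyme at 20 nM was preincubated 15 min with test compounds; peptide 500 nM and SAM 20 uM then reacted for 2 h.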
* marks the source's active call; other numbers are inactive results; u = inconclusive; x = not tested or not shown; ! = not confirmed by another sample; [ ] = another dose, or the depositor's remark. Unless noted, the call rests on the fitted dose curve; in most records, active means well fitted inhibition curve with a large enough effect; inconclusive means small, poorly fitted or top-dose-only effect; inactive means no such curve, though single readings can be large or run the other way.

SMILES	JMJD2A Tudor	BAZ2B block	Six1-Eya2 inh	HP1b chromo inh	CtBP-E1A blk	G9a block
Cc1cc(C)c2c(N)c3ccccc3nc2n1	2.3%	1.6%	-23.5	32.1%	-17.5	50.1µM*
O=C(Nc1nnc(SCC(=O)N2CCOCC2)s1)c1ccccc1	u	3.3%	-1.5	30.8%	1.3	10µM*
O=C(Nc1ccc(Br)cc1F)C(NS(=O)(=O)c1cccc2nsnc12)c1ccccc1 (stereo not drawn)	-30.0%	x	x	11.1%	x	u
CCCn1c(C)cc(/C=C(\C#N)C(=O)O)c1C	-23.7%	1.6%	3.5	10.9%	-8.0	-26.7%
Nc1ccc2c(c1Cl)C(=O)c1ccc(N)c(Cl)c1C2=O	56.2µM*	56.2µM*	-77.9*	15.5%	x	25.1µM*
CCN(CC)S(=O)(=O)c1ccc(OCCNS(C)(=O)=O)cc1	11.2µM*	9.4%	-4.4	-14.6%	10.1	-38.2%
CCN(CC)CCCNc1ccc2ncn3c4ccc(O)cc4c(=O)c1c23	-25.0%	x	u	-6.2%	0.6	x
COc1ccccc1NC(=O)CN1CCN(CC(=O)Nc2ccc(S(N)(=O)=O)cc2)CC1	-9.4%	4.2%	7.2	23.9%	x	44.7µM*
C[C@H](NC(=O)c1ccccc1Cl)C(=O)NCc1cccs1	-14.0%	-19.0%	5.1	41.6%	x	44.7µM*
O=C1CC(=O)Nc2cc(S(=O)(=O)Nc3cccc(Br)c3)ccc2N1	-2.1%	-16.1%	x	48.1%	x	-0.1%[59 µM]
CC(C)N(C(=O)COC(=O)c1cccc(C(=O)OCC(=O)N(C(C)C)C(C)C)n1)C(C)C	14.8%	u	6.6	29.4%	2.1	39.4%
Cc1ccc(NC2=CC(=O)C(=O)c3ccccc32)cc1	u	39.8µM*	-20.2	-29.2%	u	u
CC(/C=C/C(=O)NO)=C\[C@@H](C)C(=O)c1ccc(N(C)C)cc1	x	x	x	x	x	15.8µM*!
COc1ccc(-n2c(CN3CCC(C(N)=O)CC3)nc3ccc([N+](=O)[O-])cc3c2=O)c(OC)c1	-18.9%	u	0.6	32.6%	12.4	56.2µM*
Cc1ccc(S(=O)(=O)Nc2nc(C)c(C(=O)NNS(=O)(=O)c3ccccc3)s2)cc1	-13.4%	-34.0%	-7.0	27.1%	-8.9	50.1µM*
CC(=O)c1ccc(O)c(CSc2nncn2C)c1	-7.7%	u	4.3	44.6%	6.7	-2.3%
COc1ccccc1Cc1nc2ccccc2nc1SCC(=O)Nc1cc(Cl)ccc1OC	-12.7%	1.6%	x	21.3%[57 µM]	x	12.9%[59 µM]
Cc1ccc2c(c1)cc(C(=O)Nc1ccccc1C)n2C	-17.5%	-1.2%	x	15.3%	x	5.0%[59 µM]
CSc1ccc(Cl)c(C(=O)N(C)CC(=O)Nc2ccc(N3CCOCC3)cc2)c1	-28.1%	-2.8%	-3.0	24.6%	3.2	35.5µM*
CCOc1ccc(/C(O)=C2/C(=O)C(=O)N(c3ccccn3)C2c2ccc(Cl)cc2)c(C)c1 (stereo not drawn)	u	u	5.7	-9.1%	-15.1	u
Cc1ccc([N+](=O)[O-])cc1S(=O)(=O)Nc1cccc(-c2ccc(N3CCCC3)nn2)c1	-28.3%	u	-25.8	2.1%	-3.9	14.1µM*
COc1cccc(NC(=O)CCC(=O)Nc2cc(OC)c(NC(=O)c3cccs3)cc2OC)c1	-24.4%	-12.6%	-68.6*	-2.6%	-82.2*	10.7%
CCN(c1ccccc1)S(=O)(=O)c1ccc(Cl)c(NC(=O)CSc2nncs2)c1	79.4µM*	3.5%	-1.1	18.5%	11.4	4.7%
COC1=C(c2ccccc2)C(=O)c2ccccc2C1=O	u	44.7µM*	u	u	u	20µM*
CCCC[N+](C)(C)CCC(=O)NC(C)(C)CS(=O)(=O)[O-]	56.2µM*	50.1µM*	19.0	u	0.0	u
O=C(NCSc1ccccc1)c1ccccc1	-8.5%	0.3%	2.8	27.6%	4.7	2.3%[2.33 µM]
O=C1COc2cc(S(=O)(=O)CCC(=O)N3CCN(c4cccc(Cl)c4)CC3)c(Cl)cc2N1	-8.2%	-1.8%	x	29.9%	x	-3.4%[59 µM]
CCC(NC(=O)CCc1c(C)c2cc3c(C)c(C)oc3cc2oc1=O)C(=O)N[C@@H](Cc1ccccc1)C(=O)O (stereo partly drawn)	u	50.1µM*	u	2.9%	u	u
